beta cell repl = inducers of MIN6 beta-cell proliferation, primary screen, ATP luminescence, uHTS; MIN6 cells proliferation, ATPlite luminescence, 48 h; cells starved in 0.2% serum; 100% = growth in 10% serum; proliferation, % at 10 µM; actives 0.29% (n = 330,000); AID 2380, 2010;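 active = compounds whose signal lies at least 3.5 SD above the mean of all wells on their plate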
Myeloid diff MLP = induction of myeloid progenitor differentiation, primary screen, cell-based, flow cytometry, MLPCN library | ER-HoxA9 myeloid progenitors, lysozyme-GFP differentiation | AID 624256, 2012 | actives 1% (n = 360,000) | calls only at 10 µM;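 active = normalized GFP-positive differentiation at or above the plate's own cutoff, the solvent-only control mean plus 3 SD; inconclusive = no clear call, values can overlap the other calls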;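 note: cells exposed to compound for four days before flow analysis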
ABCB6 inh 2 = ABCB6 transporter inhibitors, primary screen, K562-ABCB6 cells, flow cytometry, MLPCN library | K562-ABCB6 porphyrin accumulation, 1 h; stronger effect = lower value | fluorescence ratio to DMSO, % at 10 µM | actives 0.19% (n = 360,000) | ATP-binding cassette sub-family B member 6 (Homo sapiens), Q9NP58;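 active = fluorescence ratio to DMSO below 75%, the collection mean minus 3 SD; inconclusive = too few cells collected in the well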;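 note: signal is porphyrin accumulated inside mitochondria; lower ratio means ABCB6 inhibition with less porphyrin fluorescence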
Target sequence (Q9NP58 whole entry, looked up): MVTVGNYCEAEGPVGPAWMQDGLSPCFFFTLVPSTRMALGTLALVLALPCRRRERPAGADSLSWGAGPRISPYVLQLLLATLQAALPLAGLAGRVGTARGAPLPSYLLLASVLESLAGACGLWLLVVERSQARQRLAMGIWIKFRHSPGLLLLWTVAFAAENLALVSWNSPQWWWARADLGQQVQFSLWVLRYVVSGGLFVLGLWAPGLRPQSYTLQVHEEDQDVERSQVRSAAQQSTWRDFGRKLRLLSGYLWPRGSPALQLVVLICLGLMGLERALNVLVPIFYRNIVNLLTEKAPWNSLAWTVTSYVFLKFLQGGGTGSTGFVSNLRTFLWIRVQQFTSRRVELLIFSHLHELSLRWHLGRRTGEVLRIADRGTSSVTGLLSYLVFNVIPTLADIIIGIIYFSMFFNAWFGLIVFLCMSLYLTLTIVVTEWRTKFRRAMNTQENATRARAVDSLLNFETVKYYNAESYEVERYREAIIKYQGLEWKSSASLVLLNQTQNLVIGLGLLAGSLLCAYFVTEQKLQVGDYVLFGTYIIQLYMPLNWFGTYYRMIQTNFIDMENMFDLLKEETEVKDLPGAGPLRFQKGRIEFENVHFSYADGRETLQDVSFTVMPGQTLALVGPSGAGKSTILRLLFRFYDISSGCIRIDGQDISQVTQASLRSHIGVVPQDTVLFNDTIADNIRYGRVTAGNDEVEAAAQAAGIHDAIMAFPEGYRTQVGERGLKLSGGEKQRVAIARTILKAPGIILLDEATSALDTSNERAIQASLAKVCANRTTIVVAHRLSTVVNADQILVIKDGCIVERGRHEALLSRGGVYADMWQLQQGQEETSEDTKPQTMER
iPSC survival up = enhancers of single-cell hiPSC survival, primary screen, ATPlite luminescence. survival enhancement, % at 20 µM. actives 0.044% (n = 360,000). 100% = ROCK inhibitor wells, 0% = DMSO; in the data active = survival enhancement above about 18%;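 note: cells exposed to compounds for 16 hours before the ATP read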
H9c2 protect = cardioprotection against H2O2-induced cell death, primary screen, uHTS, H9c2 cells, ATPLite luminescence. H9c2 cardiomyocytes, H2O2 injury protection, 2 h. protection from H2O2 cell death, % at 20 µM. actives 0.63% (n = 360,000);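 active = compounds giving at least 50% protection of heart cells from peroxide-induced death in the single-dose screen, raw or plate-pattern-corrected value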
Of the large screens only hits and unclear results are named; the others gave an inactive call; ! = repeats disagree. A selection: hits, their analogues and other compounds. The true share with any hit is near 2.2%.

O=C1c2cccc3c(N4CCCCC4)ccc(c23)C(=O)N1c1ccc(O)cc1	Myeloid diff MLP active
CN(C)Cc1cc(O)c(CN(C)C)cc1O	H9c2 protect 61
CCOC(=O)Cn1c(=O)c(-c2cc(Br)ccc2N)nc2ccccc21	Myeloid diff MLP active
Cc1oc(-c2ccc(Cl)cc2)nc1CN1CCC(C(=O)N2CCN(Cc3ccccc3)CC2)CC1	Myeloid diff MLP inconclusive
Cc1ccc(NC(=O)c2cc(-c3cccs3)nc3ccccc23)nc1	H9c2 protect 64
CC1(C(=O)NS(=O)(=O)c2cccc(C#N)c2)CCN1C(=O)Cc1ccc(Cl)cc1Cl (centres undefined)	none (no result: beta cell repl)
O=C(c1ccc2c(=O)n3c(nc2c1)CCCCC3)N1CCCCC1	none
CNC(=O)c1cc(C(=O)c2ccc(C(F)(F)F)cc2)c[nH]1	Myeloid diff MLP active
Cc1ccnc(NC(=O)CCC(=O)N(CC(=O)NCc2ccccc2)Cc2ccccc2)c1	none
O=C(NCCCNCc1ccccc1)c1ccncc1	none
Cc1c2ccccc2nc2c(F)c(NC(C)C)c(F)c(F)c12	Myeloid diff MLP active (no result: beta cell repl)
COc1ccc(-c2cc3nc(-c4ccccc4)cc(N4CCN(C(C)=O)CC4)n3n2)cc1	H9c2 protect 80.2 (no result: beta cell repl)
COC(C(=O)Nc1cccc(F)c1)c1ccccc1 (centres undefined)	Myeloid diff MLP active
C=CCn1cnc2c(c1=O)c1nc3ccccc3nc1n2/N=C/c1cc(OC)c(OC)c(OC)c1	H9c2 protect 65
COc1cc(C(=O)NNC(=O)C2CC2)cc(OC)c1OC	none
CC1(C)Cc2c(c(N3CCOCC3)nc3sc(C(=O)N4CCCCC4)c(N)c23)CO1	none
CCOC(=O)N1CCC(NC(=O)c2ccc3c(c2)ncn3C2CCCC2)CC1	none
COc1ccc(S(=O)(=O)Nc2ccc3c(c2)C(=O)N([C@H](C)CO)C[C@H](C)[C@@H](CN(C)C(=O)NC2CCCCC2)O3)cc1	iPSC survival up 22.3
CCOc1ccc2c(c1)/C(=C(\C(Cl)=C(Cl)Cl)[N+](=O)[O-])N2	Myeloid diff MLP active
CCCCn1c(NS(=O)(=O)c2ccccc2)c(S(=O)(=O)c2ccc(C)cc2)c2nc3ccccc3nc21	none (no result: beta cell repl)
O=C(COC(=O)c1ccc2[nH]c3c(c2c1)CCCC3)Nc1ccc(Cl)cc1Cl	none
CCSc1nnc2c(n1)OC=Nc1ccc(Br)cc1-2	none
O=C(Nc1ccc(N2CCCC2)c(Cl)c1)c1cccnc1	none
CCc1ccc(N=Nc2ccc(O)c3[nH]cnc23)cc1	Myeloid diff MLP active
C#CCOCCOCCOCCNc1nc(N2CCN(C(=O)CCCCCCCCCCNC(=O)[C@H](CCCCN)n3cc(C[C@@H](C)CC)nn3)CC2)nc(N2CCN(C(=O)CCCCCCCCCCNC(=O)[C@@H]([C@H](C)O)n3cc(C)nn3)CC2)n1	none
O=C(/C=C/c1ccccc1O)c1ccccc1	none (no result: beta cell repl)
CCN1C(=O)/C(=C/c2nc3ccccc3c(=O)[nH]2)c2ccccc21	H9c2 protect 78 (no result: beta cell repl)
C[C@H](CO)N1C[C@H](C)[C@@H](CN(C)Cc2cccnc2)Oc2cc(-c3cccnc3)ccc2S1(=O)=O	none (no result: beta cell repl)
CC(=O)Nc1ccc(NC2=CC(=O)c3ccccc3C2=O)cc1	none
COc1ccc(C2(C)NC(=O)N(CC(=O)NCc3ccccc3)C2=O)cc1OC (centres undefined)	none
CC(Sc1ccccn1)C(=O)Nc1ccc2c(c1)OCCO2 (centres undefined)	none
O=C(CCNC(=O)N1CC(=O)Nc2ccccc21)NCCc1cccc(F)c1	none
C[C@@H]1CN([C@H](C)CO)C(=O)c2cc(NC(=O)Nc3ccc(C(F)(F)F)cc3)ccc2O[C@H]1CN(C)C(=O)Nc1ccc(F)cc1	Myeloid diff MLP active (no result: beta cell repl)
Oc1ccc(/C=N/Nc2ccnc3cc(Cl)ccc23)c(O)c1	Myeloid diff MLP active
CC(C)(C)c1nc(Sc2ncccc2[N+](=O)[O-])n[nH]1	none
O=C(O)COCC(=O)Nc1ccc(-n2nc(C(F)(F)F)cc2-c2cccs2)cc1	none
Cc1cc(N2CCCC2)ccc1/C=C1/C(=O)N(C)C(=S)N1C	Myeloid diff MLP active
Cc1ccc(-c2cc3nc(C)cc(N4CCN(C(=O)c5ccoc5)CC4)n3n2)cc1	none (no result: beta cell repl)
O=S(=O)(c1ccccc1)N1CCC(O)(CN2CCN(c3ccccc3)CC2)CC1	none (no result: beta cell repl)
CCOc1ccc(/C=C/c2c([N+](=O)[O-])c(=O)n(C)c(=O)n2C)cc1	none
O=C(NCc1ccco1)c1cc2cc3ccc(Cl)cc3nc2o1	none
CCOc1ccccc1Oc1cn[nH]c1-c1ccc(OCC(=O)NN)cc1O	Myeloid diff MLP active
Cc1oc(C(C)(C)C)cc1C(=O)N1CCCC1C(=O)O (centres undefined)	Myeloid diff MLP active
C[C@H](CO)N1C[C@H](C)[C@@H](CN(C)S(=O)(=O)c2cccs2)Oc2c(NC(=O)C3CCCCC3)cccc2C1=O	none
O=C(NCCN1CCOCC1)c1cc2sccc2n1Cc1ccc(F)cc1	none
COc1cc(OC)c2cc(C(=O)N/N=C/c3ccccc3O)[nH]c2c1	Myeloid diff MLP inconclusive, H9c2 protect 56.9
Cc1cccc(C2(c3cccc(C)c3)OC(=O)c3ccccc32)c1	Myeloid diff MLP active
Cc1cc(Cl)c(S(N)(=O)=O)cc1OCC(N)=O	none
O=C(CC1SC2=NCCN2C1=O)Nc1ccc(Br)cc1 (centres undefined)	none
CN(Cc1cnc2nc(N)nc(N)c2n1)c1ccc(C(=O)N[C@@H](CCC(=O)O)C(=O)O)cc1	Myeloid diff MLP active!
CNC(=O)CCc1nc(-c2ccc(C(C)(C)C)cc2)no1	none
Cc1cc(C)n2nc(C(=O)OCC(=O)N(CC(C)C)CC(C)C)nc2n1	none
CCCCN(C)C1=CC2=CC(=C(C#N)C#N)CCC2CC1 (centres undefined)	Myeloid diff MLP active
O=C(NCc1n[nH]c(=O)c2ccccc12)C1CC(=O)N(c2ccc(Cl)cc2)C1 (centres undefined)	H9c2 protect 59
COc1cccc(NC(=O)CN(C)CC(=O)Nc2ccc3c(c2)OCO3)c1	none
COc1ccc2c(ccc[n+]2CC(=O)c2ccc(C)cc2)c1	none
COc1ccc(N2CC(C(=O)NCc3n[nH]c(=O)c4ccccc34)CC2=O)cc1 (centres undefined)	H9c2 protect 65
O=C(Nc1cccnc1Cl)c1ccc(Cl)cc1	none
Cc1ccc(S(=O)(=O)/N=C/c2cc(Br)ccc2O)cc1	H9c2 protect 54
Clc1ccc(C2=Nn3c(Cn4nnc5ccccc54)nnc3SC2)cc1	none
CCc1cc2c(=O)n(Cc3ccco3)c(SCC(=O)NCC3CCCO3)nc2s1 (centres undefined)	none
O=C(NCc1ccc2c(c1)OCO2)c1nn(-c2ccccc2)c(=O)c2ccccc12	ABCB6 inh 2 65.0
COCCNC(=O)c1ccc2c(c1)CCN2S(C)(=O)=O	none
CN1C(=O)N(C)c2ccc(C=O)c3cccc1c23	none
CCCCCCCN1C(Nc2ccccc2)=NC[C@@H]1CC(C)C	Myeloid diff MLP active
N#CCCS(=O)(=O)c1ccc(N)cc1	none

High-throughput results deposited in PubChem BioAssay by several laboratories.
